The whole screen tested about 190,000 compounds, of which about 110 (0.058%) were called active. About 2% were inconclusive and are not listed. The sample as a whole holds a higher share of actives than the screen did. A number with no mark means an inactive call.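 The calls were made as follows: active = fluorescent GTP binding to Rab7 beads changed by at least 20 points from the 100% baseline, either direction, mostly lower; inconclusive = compound itself probably fluorescent, or too few beads counted; inactive = the rest.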
The compounds below were run on Rab7 GTPase wild type (dog), Bodipy-FL-GTP binding (assay: modulators of GTP binding to Rab7, primary screen, biochemical, wildtype, multiplex bead flow cytometry (AID 758;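 also: median green fluorescence of bound Bodipy-FL-GTP per Rab7 bead population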)). Details: GST-Rab7 beads, fluorescent GTP binding, at 10 µM, actives lie on both sides, untreated = 100%, excess cold GTP = 0%.

SMILES	GTP binding activity (percent of control)
COc1cc2[nH]c(=O)n(Cc3ccc(C(=O)NC4CCN(Cc5ccccc5)CC4)cc3)c(=O)c2cc1OC	104%
COc1ccc(-c2nc(CN3CCN(c4ncccn4)CC3)c(C)o2)cc1C	95%
CC1(C)CC(N(Cc2ccccc2)C(=O)Cc2ccccc2)CCO1 (stereo not given)	101%
CSc1nsc(SC)c1NC(=O)OC1CCCCC1	20% (active)
O=[N+]([O-])c1cc(S(=O)(=O)CCCN2CCOCC2)ccc1F	95%
CC(O)c1cccc(NC(=O)Cc2cccc3ccccc23)c1 (stereo not given)	93%
O=C(CCNC(=O)c1ccc([N+](=O)[O-])cc1)Nc1ccccc1N1CCOCC1	96%
Cc1[nH]nc(SCC(=O)NCC(C)C)c1[N+](=O)[O-]	96%
O=C(COC(=O)c1ccccn1)Nc1cccc2ccccc12	108%
CCCCN(C(=O)/C=C/c1ccco1)c1c(N)n(CC(C)C)c(=O)[nH]c1=O	98%
NC(=O)c1ccccc1NC(=O)c1ccccc1F	99%
O=C1CS(=O)CN1c1ccc(Oc2ccccc2)cc1 (stereo not given)	93%
C=CCn1nc(-c2ccccc2)c2c(C)onc2c1=O	100%
CCCCn1c(N)c(N2CCOCC2)c(=O)n(CC(=O)NCCc2ccccc2)c1=O	105%
Cc1nc2sc3c(c2c(=O)n1NC(=O)CCl)CCCC3	90%
CCOC(=O)c1ccc(NC(=O)c2cc(=O)[nH]c3ccccc23)cc1	94%
CC(=O)NC(=S)NNC(=O)c1ccc(Br)cc1	108%
Cc1ccc(C(=O)N/C(=C\c2cccs2)C(=O)NCCc2ccccn2)cc1C	106%
CCCNS(=O)(=O)c1ccc(CCC(=O)N2CCCC2)cc1	104%
Cc1ccccc1NC(=O)c1nn(-c2ccc(F)c(F)c2)ccc1=O	95%
CC(C)CC(CC(C)C)=NNC(=O)c1ccc(CSc2nncn2C)cc1	104%
CC(Nc1nc(N2CCN(CCO)CC2)nc2ccccc12)c1ccccc1 (stereo not given)	98%
CC(C)(C)c1cnnn1-c1ccc([N+](=O)[O-])cc1	94%
NC(=O)c1ccc(CN2CCC(Cc3ccccc3)CC2)cc1	110%
Cc1cc([N+](=O)[O-])ccc1NC(=O)c1ccc(NC(=O)C(C)C)cc1	98%

SMILES	GTP binding activity (percent of control)
CCOC(=O)CCCNC(=O)COC(=O)/C=C/c1ccc2c(c1)OCO2	90%
Cc1cc(C)c(S(=O)(=O)N2CCOCC2)cc1C	101%
CNc1nc2c(C)cccn2c(=O)c1C=Nc1ccc(OC)cc1	90%
COc1ccc(-c2[nH]ncc2CN(Cc2nccn2C)C(C)C)cc1F	100%
CN1CCN(S(=O)(=O)c2cccc(C(=O)O)c2)CC1	98%
Cc1ccc(/C=N/NC(=O)Cn2ccc(C(F)(F)F)n2)o1	105%
CCN(CC)C(=O)N(CC)Cc1ccccc1	96%
Cc1cccc(/C(N)=N/OC(=O)c2ccccc2Cl)c1	95%
CCN(Cc1ccccc1)S(=O)(=O)c1cc(C(=O)O)ccc1OC	107%
CCN(CC(=O)Nc1ccc(Cl)c(S(=O)(=O)N(C)C)c1)Cc1nc2ccccc2c(=O)[nH]1	105%
Fc1cc(Br)ccc1NC(=S)Nc1cccnc1	104%
OCCC1CN(Cc2cnc(-c3ccccc3)s2)CCN1CCc1ccccc1 (stereo not given)	106%
O=C(CN1C(=O)c2cccc3cccc1c23)Nc1ccccc1	98%
O=C(O)/C=C/C(=O)NNc1ccc([N+](=O)[O-])cc1	96%
CCc1c(SCCC(=O)O)nc2ccccc2c1C	99%
COc1ccc2c(c1)CCC/C2=N\OC(=O)c1ccccc1F	105%
COc1cc(OC)cc(-c2nc(=S)n3ccsc3n2)c1	99%
CCOc1ccc(/C=N/Nc2nncc(-c3ccccc3)n2)cc1OC	102%
O=C(CO/N=C/c1ccccc1OC(F)F)NC1CCCC1	103%
CC1(C)C2CCC1(C)C(OC(=O)c1ccc(O)cc1)C2 (stereo not given)	97%
Cc1ccc(NC(=S)NC(=O)c2ccc(-c3ccccc3)cc2)c(C)c1	100%
COc1ccc(NC(=O)c2c(SC)nsc2SC)cc1	103%
COC(=O)c1ccc(NCC(=O)N2CCCCCC2)cc1	106%
CC(C)N1CCC(N2CCN(Cc3cccnc3)CC2CCO)CC1 (stereo not given)	104%
Cc1ccc(C2CCN(C(=S)Nc3cccc(Cl)c3)C2)cc1 (stereo not given)	101%

Reference: PubChem BioAssay AID758 (NMMLSC, 2007)
